Test results: PubChem BioAssay AID1861 (The Scripps Research Institute Molecular Screening Center, 2009)
About 3,100 (1.1%) of roughly 290,000 compounds were called active. Rule as the data show it: active = inhibition above about 16% (passing the limit was not always enough); inactive = the rest. The list comes from a sample in which actives are over-represented; it also holds similar structures and randomly drawn compounds.

molecular target: Neuropeptides B/W receptor type 1 (Homo sapiens) (UniProt P48145); assay: blockers of human neuropeptide B/W receptor 1 – cell-based, fluorescence, single concentration, primary screen (AID 1861); details: GPR7-expressing cells, fluorescence antagonist assay; at 4.4 µM; hits give high values;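 also: cells stimulated with the agonist NPW; 0% = agonist with vehicle and 100% = vehicle without agonist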
Sequence (P48145 whole entry, looked up): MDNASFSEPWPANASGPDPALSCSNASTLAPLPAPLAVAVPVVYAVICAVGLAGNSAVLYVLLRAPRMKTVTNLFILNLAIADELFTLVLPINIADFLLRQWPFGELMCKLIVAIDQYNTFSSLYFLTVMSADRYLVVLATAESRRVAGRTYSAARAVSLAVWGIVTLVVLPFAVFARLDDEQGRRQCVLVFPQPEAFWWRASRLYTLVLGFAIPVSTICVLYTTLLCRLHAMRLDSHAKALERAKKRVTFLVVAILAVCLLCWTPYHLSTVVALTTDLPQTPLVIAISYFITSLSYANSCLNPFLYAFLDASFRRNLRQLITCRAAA

inhibition, inactive:
OC(COc1ccc2ccccc2c1)CN1CCOCC1 (stereo not given) -2.78%
CC(=O)Oc1ccc2c(=O)oc(-c3ccc([N+](=O)[O-])cc3)nc2c1 -20.8%
Oc1ccccc1N1CCN(c2ncnc3sc(-c4ccccc4)cc23)CC1 -12.8%
CN(C(=O)CCN1C(=O)/C(=C/c2ccccc2F)SC1=S)C1CCS(=O)(=O)C1 (stereo not given) -4.44%
CCOC(=O)C1(CCOC)CCN(Cc2cc3ccccc3s2)CC1 -2.08%
O=C(CCc1ccccc1)Nc1ccc(NC(=O)C2CCCCC2)nc1 14%
O=C(NC(=S)NC1CCCCC1)c1ccc(Cl)cc1 -18.6%
O=C(COc1ccc(S(=O)(=O)NCc2ccccc2)cc1)N1CCOCC1 4.86%
CC1C(=O)Nc2ccccc2N1C(=O)c1c(F)cccc1F (stereo not given) -14.5%
COc1ccc(NC(=O)c2cnc(NS(=O)(=O)c3ccccc3)nc2)cc1 -10.5%
COc1ccc(C2C=C(c3ccc(Br)cc3)Nc3nc(NS(C)(=O)=O)nn32)cc1 (stereo not given) 15%
CS(=O)(=O)c1ccc(Cl)c(NC(=O)Nc2ccccc2)c1 4.03%
O=C(/C=C/Sc1ncn[nH]1)c1ccc(Cl)cc1 4.91%
N#CCOc1ccc(C2=NO[C@@H]3[C@@H]4C[C@@H]([C@H]5C(=O)N(c6ccc7c(c6)OCO7)C(=O)[C@@H]45)[C@H]23)cc1 4.89%
O=C(C[n+]1ccccc1)N/N=C/c1ccc(O)cc1 -1.15%
N#Cc1ccccc1NC(=O)c1ccc2c(c1)OCO2 -3.22%
COc1cccc(OC)c1C(=O)NC(=S)Nc1ccc(N2CCOCC2)c(Cl)c1 -6.83%
Cc1cccc(N(C(=O)c2csnn2)C(C(=O)NCc2ccccc2)c2ccncc2)c1 (stereo not given) -21.8%
COc1cc(OC)c(OC)cc1/C=N/Nc1ncnc2c1[nH]c1ccc(C)cc12 -19.8%
CC(=O)Nc1ccc(S(=O)(=O)NCC2CCC(C(=O)NCCc3ccccc3)CC2)cc1 (stereo not given) -13.4%
O=C(N/N=C/c1ccccc1O)C1CCCC1 -6.49%
Cc1cc(C)cc(OCC(=O)NC(C)c2ccccc2)c1 (stereo not given) -3.54%
O=C(Nc1ccc(Br)cc1F)C1CC(=O)N(C2CCCCC2)C1 (stereo not given) -3.95%
CCOc1ccc(NC(=S)N2CCC(NC(=O)c3ccccc3)CC2)cc1 -6.68%
Cc1cccc(NC(=O)c2ccc3nsnc3c2)c1C 4.08%
COc1ccc(C(CNCC(=O)Nc2ccccc2F)N(C)C)cc1 (stereo not given) 0.06%
Cc1ccc2c(=O)oc(N(C)C)nc2c1 9.69%
CC(=O)Nc1ccc(Oc2ccc3c(c2)C(=O)NC3=O)cc1 7.14%
CCN(CC)S(=O)(=O)c1ccc(N2CCN(C)CC2)c(NC(=O)Nc2ccccc2F)c1 6.45%
CC(=O)N(CCCN(C)C)c1nc2ccc(C)cc2s1 -10.8%
Cn1cc(CNC(=O)c2ccc(OC3CCN(Cc4ccccn4)CC3)cc2)cn1 -5.98%
CC(NC(=O)c1cc(=O)[nH]c2ccccc12)c1ccc(F)cc1F (stereo not given) 0.31%
CCc1nn(CC(=O)N2CCN(CC)CC2)c(=O)c2cccn12 -11.1%
CS(=O)(=O)N1CCc2nc(-c3ccccc3)sc2C1 -4.29%
CCc1ccc(NC(=O)CN2C(=O)COc3ccc(S(=O)(=O)N4CCCC4)cc32)cc1 -5.64%
Cc1ccccc1CN1CCNC(=O)C1CC(=O)NCCC1=CCCCC1 (stereo not given) -1.59%
CCOC(=O)C1(CCOc2ccccc2)CCN(Cc2cc(OC)cc(OC)c2)CC1 15.4%
Cc1ccc(C)c(SCc2nc3sc(C(=O)O)c(C)c3c(=O)[nH]2)c1 -16.9%
COc1cccc(C(C(=O)NC2CCCC2)N(C(=O)c2ccco2)c2cccc(C(C)=O)c2)c1OC (stereo not given) 2.78%
O=c1oc2ccccc2c(CNc2ccccc2)c1[N+](=O)[O-] 6.62%
COC(=O)c1c(NC(=O)c2ccc(S(=O)(=O)N3CCOCC3)cc2)sc2c1CCN(C(C)C)C2 -0.58%
CCOc1ccc(NC(=O)CN2CCN(CC(=O)Nc3ccc(OC)cc3)CC2)cc1 2.08%
O=C1CSC(c2ccccc2)N1c1nc(-c2ccc(Cl)cc2Cl)cs1 (stereo not given) -0.11%
CN(C)c1nc(=Nc2cccc(Cl)c2)ss1 -8.61%
CCN(CC)S(=O)(=O)c1ccc(NC(=O)c2cnc(C)cn2)cc1 -18.4%
CN(C)/C=N/c1cc(=O)n(C)c(=O)n1CC1CC1 -1.62%
CC1(C)C(C=C(Cl)Cl)C1C(=O)NC(O)C(=O)c1ccccc1 (stereo not given) -5.98%
O=C(C1CC(=O)N(c2ccc(Br)cc2)C1)N1CCCC1 (stereo not given) -7.92%
O=C(CC1SC(=Nc2ccccc2)N(Cc2ccccn2)C1=O)Nc1cccc(Cl)c1 (stereo not given) -4.47%
Cc1ccc(F)c(NC(=O)CCOc2ccccc2C)c1 -9.71%
Fc1ccccc1Cn1cnc(NC(=S)NCCc2ccccc2)n1 10.1%
Cc1cnc(CN(C)C(=O)C2CCC(=O)N(CCc3cccc(F)c3)C2)[nH]1 (stereo not given) -18.8%
COc1ccccc1NC(=O)CSc1nc2sc3c(c2c(=O)n1-c1ccccc1)CCN(C)C3 4.04%
CN(CC(=O)NCCc1ccccn1)S(=O)(=O)c1ccc(Cl)cc1 -4.58%
CN(C)CCCNC(=S)N1CCN(c2nc(-c3ccccc3)cs2)CC1 5.73%
C=CS(=O)c1sc(Cl)c(N2CCOCC2)c1[N+](=O)[O-] (stereo not given) 3.73%
COc1ccc(Nc2cc(Cl)ccc2C(=O)O)cn1 -11.5%
Cc1ccc(C(=O)OCC(=O)NC(=O)Cc2ccccc2)c(O)c1 -16.1%
CC(C)OC(=O)CN1C(=O)C(=O)c2ccccc21 -2.31%
Cc1ccc(S(=O)(=O)NCc2ccc(C(=O)NC3CCC(C)CC3)cc2)cc1 (stereo not given) -11.8%
CCCCCCn1c(CN2CCCCC2)nc2c1c(=O)n(C)c(=O)n2C 0.86%
NNC(=O)CSc1nnc(-c2ccccc2)n1-c1ccccc1 25.5%
Cc1cc(=O)oc(C)c1C(=O)NC1CC(C)(C)NC(C)(C)C1 6.27%
Oc1ccccc1-c1cc(-c2ccc(Cl)cc2)n[nH]1 -4.03%
S=C(NCCC1=CCCCC1)Nc1ccccc1 8.55%
C/C(=N\NC(=O)c1cccc([N+](=O)[O-])c1)c1cccnc1 -13.8%
COc1ccccc1N1CCN(c2ccc([N+](=O)[O-])nc2)CC1 -2.36%
O=C1CN(C(=O)c2ccccc2F)C(c2ccc(F)cc2)c2cc(F)ccc2N1 (stereo not given) -1.3%
Nc1cccc2c1C(=O)N(Cc1nnc(-c3ccccc3Br)o1)C2=O -16%
COc1ccccc1C(=O)COC(=O)CNS(=O)(=O)c1ccc(NC(C)=O)cc1 11.2%
O=C(CN1C(=O)S/C(=C\c2ccccc2F)C1=O)NCCCn1ccnc1 -12%
Cc1c(C(=O)O)nnn1-c1nonc1N -7.01%

inhibition, active:
O=C(Nc1ccccc1Cl)/C(Cl)=C(\Cl)S(=O)c1ccccc1 (stereo not given) 23.4%
Cc1cccc(CS(=O)(=O)c2ncc(Cl)c(C(=O)Nc3ccc(F)cc3)n2)c1 39.8%
O=[N+]([O-])/C=C/c1ccc2c(ccn2Cc2ccccc2)c1 50.9%
CC(=O)Nc1ccc(S(=O)(=O)N(C)CC(=O)NCCC2=CCCCC2)cc1 26.4%
CCC(C(=O)Nc1ccc(C(C)C)cc1)c1ccccc1 (stereo not given) 55.6%
CCOC(=O)C1=C(C)NC(C)=C(C(=O)OCC)C1c1ccccn1 18.9%
Cc1ccccc1CN1C(=O)c2ccccc2Sc2ccc(C(=O)NCCCN3CCOCC3)cc21 24.2%
Cc1ccc(SCc2cc(=O)[nH]c(N3CCCCC3)n2)cc1 25.9%
O=C(CN1CCN(C(=S)NC2CCCC2)CC1)Nc1ccc(Oc2ccccc2)cc1 22.4%
COc1ccc(CC(=O)Nc2cc(S(=O)(=O)N3CCCCC3)ccc2N2CCN(C)CC2)cc1 19.6%
CS(=O)(=O)Nc1cccc(C2=NN(S(=O)(=O)c3ccccc3)C(c3cccs3)C2)c1 (stereo not given) 30%
Fc1ccc(-c2ccc(-c3nn4c(-c5ccco5)nnc4s3)o2)cc1 29%
O=C(NC(=O)c1ccccc1)Nc1ccccc1O 40.9%
CCc1ccc(NC(=O)c2ccc(Cn3cc([N+](=O)[O-])cn3)cc2)cc1 23.8%
CC(C(=O)N1CCN(c2ccccc2F)CC1)c1ccc([N+](=O)[O-])cc1 (stereo not given) 35.6%
COc1ccccc1CNC(=O)COc1ccc(C)nc1[N+](=O)[O-] 25.7%
CC1CN(C(=O)CCC(=O)NCCCN2CCC(Cc3ccccc3)CC2)c2cc(Cl)ccc2O1 (stereo not given) 25.7%
CCCCCCCCCCOC(=O)Cn1c(COc2cccc(OC)c2)[n+](C)c2ccccc21 65%
